Measured values: PubChem BioAssay (NCATS)
Results filed as inconclusive are left out. Calls of active or inactive are those of the source. Calls come from the whole dose curve; as a rule, active = well fitted curve in the direction sought with a large enough effect; inconclusive = small, poorly fitted or top-dose-only effect, or another doubt; inactive = no such curve, though single readings can be large; an effect the other way counts as inactive or inconclusive.

Columns and labels:
[1] = qHTS of pediatric cancer cell lines to identify multiple opportunities for drug repurposing: Primary screen for BT-12 cells (AID 1347101); note: nearly all actives have a fitted effect of over 25% in size
Method in brief: (§1)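 Cells (500-1,000/well) rested 5 h, then received compounds for 48 h; metabolically active cells were measured by CellTiter-Glo luminescence. Final concentrations spanned up to 46 µM (MIPE, 11-point) or 0.59 nM-46 µM (NPC, 8-point) in primary screens, 11-point in follow-ups.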

[2] = qHTS of pediatric cancer cell lines to identify multiple opportunities for drug repurposing: Primary screen for Rh18 cells (AID 1347102); note: nearly all actives have a fitted effect of over 65% in size
Method in brief: (§2)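 Cells (500-1,000/well) in growth media were settled 5 h at 37 degrees C, then given compounds for 48 h. Viability was read as CellTiter-Glo luminescence. Primary runs used MIPE at 11 points (0.78 nM-46 µM) and NPC at 8 points (0.59 nM-46 µM); follow-ups used 11 points.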

[3] = qHTS of pediatric cancer cell lines to identify multiple opportunities for drug repurposing: Primary screen for OHS-50 cells (AID 1347103); note: nearly all actives have a fitted effect of over 40% in size
Method in brief: as §1

[4] = qHTS of pediatric cancer cell lines to identify multiple opportunities for drug repurposing: Primary screen for RD cells (AID 1347104); note: nearly all actives have a fitted effect of over 55% in size
Method in brief: (§3)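 CRCs from 8- or 11-point titrations (lowest final 0.59 nM NPC, 0.78 nM MIPE). Cell viability: CellTiter-Glo after 48 h incubation, 15 min room-temperature development, luminescence imaging.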

[5] = qHTS of pediatric cancer cell lines to identify multiple opportunities for drug repurposing: Primary screen for MG 63 (6-TG R) cells (AID 1347105); note: nearly all actives have a fitted effect of over 50% in size
Method in brief: as §3

[6] = qHTS of pediatric cancer cell lines to identify multiple opportunities for drug repurposing: Primary screen for control Hh wild type fibroblast cells (AID 1347106); note: nearly all actives have a fitted effect of over 55% in size
Method in brief: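 Viability after 48 h compound treatment at 37C, 500-1,000 cells/well, read as ATP luminescence with CellTiter-Glo. Primary screens used 11-point (MIPE, 0.78 nM-46 µM) or 8-point (NPC, 0.59 nM-46 µM) final concentrations; follow-up screens used 11-point dilutions.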

[7] = qHTS of pediatric cancer cell lines to identify multiple opportunities for drug repurposing: Primary screen for Rh30 cells (AID 1347107); note: nearly all actives have a fitted effect of over 75% in size
Method in brief: as §2

[8] = qHTS of pediatric cancer cell lines to identify multiple opportunities for drug repurposing: Primary screen for Rh41 cells (AID 1347108); note: nearly all actives have a fitted effect of over 70% in size
Method in brief: as §3

[9] = qHTS of pediatric cancer cell lines to identify multiple opportunities for drug repurposing: Confirmatory screen for NB1643 cells (AID 1347109); note: nearly all actives have a fitted effect of over 45% in size
Method in brief: as §2

[10] = qHTS of pediatric cancer cell lines to identify multiple opportunities for drug repurposing: Confirmatory screen for A673 cells (AID 1347110); conditions: A673 Ewing sarcoma cell viability;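 note: cells exposed to compound for 48 h before the viability read; nearly all actives have a fitted effect of over 65% in size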
Method in brief: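 Concentration-response curves came straight from titrations: 11 points (0.78 nM to 46 µM) for MIPE and several concentrations (0.59 nM to 46 µM) for NPC in primary, 11 points in follow-up. Readout: ATP luminescence at 48 h.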

[11] = qHTS of pediatric cancer cell lines to identify multiple opportunities for drug repurposing: Confirmatory screen for SK-N-MC cells (AID 1347111); conditions: SK-N-MC cell viability;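 note: cells exposed to compound for 48 h before the readout; nearly all actives have a fitted effect of over 70% in size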
Method in brief: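 Metabolically active cells were quantified by ATP-dependent luminescence (CellTiter-Glo, 15 min at room temperature) following 48 h treatment. Cells had been plated at 500-1,000 per well and settled for 5 h beforehand.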

[12] = qHTS of pediatric cancer cell lines to identify multiple opportunities for drug repurposing: Confirmatory screen for BT-12 cells (AID 1347112); note: nearly all actives have a fitted effect of over 55% in size
Method in brief: as §2

[13] = qHTS of pediatric cancer cell lines to identify multiple opportunities for drug repurposing: Confirmatory screen for LAN-5 cells (AID 1347113); note: nearly all actives have a fitted effect of over 65% in size
Method in brief: as §2

[14] = qHTS of pediatric cancer cell lines to identify multiple opportunities for drug repurposing: Confirmatory screen for DAOY cells (AID 1347114); note: nearly all actives have a fitted effect of over 65% in size
Method in brief: (§4)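 Viability measured as metabolically active cells via CellTiter-Glo luminescence following 48 hours of compound exposure, 11-point dilutions in confirmatory testing. 500-1,000 cells/well plated 5 hours before dosing; controls were DMSO and 2.3 µM bortezomib.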

[15] = qHTS of pediatric cancer cell lines to identify multiple opportunities for drug repurposing: Confirmatory screen for NB-EBc1 cells (AID 1347115);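 note: cells exposed to compound for 48 h before the viability read; nearly all actives have a fitted effect of over 45% in size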
Method in brief: as §2

[16] = qHTS of pediatric cancer cell lines to identify multiple opportunities for drug repurposing: Confirmatory screen for SJ-GBM2 cells (AID 1347116); note: nearly all actives have a fitted effect of over 60% in size
Method in brief: as §4

[17] = qHTS of pediatric cancer cell lines to identify multiple opportunities for drug repurposing: Confirmatory screen for BT-37 cells (AID 1347117); conditions: BT-37 pediatric cancer cells, viability; note: nearly all actives have a fitted effect of over 55% in size
Method in brief: as §2

[18] = qHTS of pediatric cancer cell lines to identify multiple opportunities for drug repurposing: Confirmatory screen for TC32 cells (AID 1347118); conditions: TC32 Ewing sarcoma cells viability qHTS
Method in brief: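 qHTS, TC32, 48 h drug treatment, CellTiter-Glo luminescence as a proxy for metabolically active cells; primary top concentration 46 µM (MIPE 11-pt, NPC 8-pt); confirmatory 11-pt.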

[19] = qHTS of pediatric cancer cell lines to identify multiple opportunities for drug repurposing: Confirmatory screen for MG 63 (6-TG R) cells (AID 1347119); note: nearly all actives have a fitted effect of over 55% in size
Method in brief: as §2

Measured: Potency
Potency is the fitted concentration of half-maximal effect.

CCCCCCCC/C=C/C(=O)O
inactive: [1] | [2] | [3] | [4] | [5] | [6] | [7] | [8]

CCCCCCCCCCCCCCCCCC(=O)O
inactive: [1] | [2] | [3] | [5] | [6] | [7] | [8]

Cc1c(N)c(=O)n(-c2ccccc2)n1C
inactive: [1] | [2] | [3] | [4] | [5] | [6] | [7] | [8]

NCCO
inactive: [1] | [2] | [3] | [4] | [5] | [6] | [7] | [8]

CCC1C(=O)OCC1Cc1cncn1C (configuration not stated)
inactive: [1] | [2] | [3] | [5] | [6] | [7] | [8]

CCCCCCCCCCCCCCCC(=O)OC(C)C
inactive: [1] | [2] | [3] | [4] | [5] | [6] | [7] | [8]

O=C(CS)Nc1ccccc1
active: [6] 16.8 µM | [8] 21.1 µM
inactive: [1] | [2] | [3] | [5] | [7]

Cc1ccc2c(n1)Oc1ccc(C(C)C(=O)OCC(=O)N(C)C)cc1C2 (configuration not stated)
inactive: [1] | [2] | [3] | [4] | [5] | [6] | [7] | [8]

O=C(O)c1cc(O)c(O)c(O)c1
inactive: [1] | [2] | [3] | [4] | [5] | [6] | [7] | [8]

COC(=O)c1nc(Cl)c(Cl)nc1N
inactive: [6]
active: [1] 2.19 µM | [2] 23.7 µM | [3] 0.872 µM | [4] 5.96 µM | [5] 8.41 µM | [7] 21.1 µM | [8] 3.76 µM | [9] 3.69 µM | [10] 0.293 µM | [11] 1.17 µM | [12] 2.08 µM | [13] 3.29 µM | [14] 1.65 µM | [15] 16.5 µM | [16] 2.08 µM | [17] 1.47 µM | [18] 2.33 µM | [19] 2.93 µM

CO[C@@]1(NC(=O)Cc2cccs2)C(=O)N2C(C(=O)O)=C(COC(N)=O)CS[C@@H]21
inactive: [1] | [2] | [3] | [5] | [6] | [7] | [8]

Nc1c(CC(=O)O)cccc1C(=O)c1ccc(Br)cc1
inactive: [1] | [2] | [3] | [5] | [6] | [7] | [8]

O=C(/C=C/c1ccccc1)NCCO
inactive: [1] | [2] | [3] | [5] | [6] | [7] | [8]

C=CCCCCCCCCC(=O)O
inactive: [1] | [2] | [3] | [5] | [6] | [7] | [8]

O=C(CCN1CCN(CCO)CC1)N1c2ccccc2Sc2ccc(C(F)(F)F)cc21
inactive: [1] | [2] | [3] | [5] | [6] | [7] | [8]

c1ccc2sc(SSc3nc4ccccc4s3)nc2c1
inactive: [1] | [2] | [3] | [5] | [7] | [8]

CC(C)(C)c1nnc(NS(=O)(=O)c2ccc(N)cc2)s1
inactive: [1] | [2] | [3] | [5] | [6] | [7] | [8]

O=C(O)Cc1ccc2c(c1)C(=O)c1ccccc1CO2
inactive: [1] | [2] | [3] | [5] | [6] | [7] | [8]

Nc1cc(-c2ccncc2)c[nH]c1=O
inactive: [1] | [2] | [3] | [5] | [6] | [7] | [8]

S=c1[nH]c2ccccc2s1
inactive: [1] | [2] | [3] | [5] | [6] | [7] | [8]
